Screening data (PubChem)
TPT1 inh = C. albicans TPT1 enzyme inhibition | inhibition, % at 5 µM | recombinant caTPT1, FP RNA substrate dephosphorylation | hit rate 0.81% among 300,000;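 active = inhibition above the mean of all tested compounds plus 3 SD, set per screening campaign, cut at about 24% in these data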;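 note: plate controls were DMSO alone for no effect and ferristatin control at 100 nM for full effect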
PHOSPHO1 block = inhibitors of human PHOSPHO1 phosphatase. Q8TCT1. recombinant PHOSPHO1, absorbance phosphatase assay. inhibition, % at 13.3 µM. hit rate 1.1% among 290,000. AID 1565; in the data active = inhibition above about 60%
CendR NRP1 mod = NRP-1/CendR interaction modulation | FAM-RPARPAR peptide binding to NRP-1, fluorescence polarization | O14786 | hit rate 0.85% among 360,000 | inhibition, % at 25 µM;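 active = inhibition or corrected inhibition above about 18%, plus a signal ratio from 0.5 to 1.5, limit read from the data, passing the limit was not always enough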
HNF4A DNA FP = change in binding of human HNF4 alpha to DNA | P41235 | HNF4a-FITC DNA binding, fluorescence polarization, 1 h | activity change, % at 10 µM | hit rate 0.3% among 360,000; in the data active = activity change above about 30%, passing the limit was not always enough
Target sequence (P41235 whole entry, looked up): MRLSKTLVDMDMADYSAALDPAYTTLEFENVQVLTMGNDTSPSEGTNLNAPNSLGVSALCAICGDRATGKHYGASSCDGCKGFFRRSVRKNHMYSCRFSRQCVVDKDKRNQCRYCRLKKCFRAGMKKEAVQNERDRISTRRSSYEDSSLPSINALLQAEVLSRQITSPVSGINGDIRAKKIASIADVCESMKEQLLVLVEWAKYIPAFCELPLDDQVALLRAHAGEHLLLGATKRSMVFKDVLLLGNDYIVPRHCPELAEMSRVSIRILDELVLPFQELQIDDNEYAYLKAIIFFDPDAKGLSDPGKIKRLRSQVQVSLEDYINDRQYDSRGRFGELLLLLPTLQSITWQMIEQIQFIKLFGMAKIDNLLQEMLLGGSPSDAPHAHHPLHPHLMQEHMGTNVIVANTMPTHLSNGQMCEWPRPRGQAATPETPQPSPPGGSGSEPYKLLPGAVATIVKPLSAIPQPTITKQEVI
Rpn11 inh = Rpn11 (human) deubiquitinase inhibition. O00487. AID 588493. hit rate 0.59% among 360,000. human 26S proteasome, Ub4-pepOG fluorescence polarization; 20S core pre-blocked with epoxomicin. inhibition, % at 20 µM;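 active = inhibition at 20 µM, scaled to each plate's controls, above about 33%, limit read from the data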
Fh CTSL1 inh = counter-screen for PFM18AAP inhibitors: inhibitors of F. hepatica cathepsin L1; recombinant F. hepatica cathepsin L1, Z-Leu-Arg-MCA fluorescence; inhibition, % at 5.96 µM; hit rate 0.49% among 300,000; AID 1906;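 active = inhibition above the mean of all tested compounds plus 3 SD, set per screening campaign, cut at about 17% in these data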;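 note: 0% = plate median of test compound wells and 100% = 1 µM Z-Phe-Ala-diazomethylketone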
The depositor's hits bear a star; . = no result given. Shown are actives, neighbours in structure and some others; about 3.3% of the full set was active somewhere.

SMILES | TPT1 inh | PHOSPHO1 block | CendR NRP1 mod | HNF4A DNA FP | Rpn11 inh | Fh CTSL1 inh
Cc1ccc(N=Nc2c(C)[nH][nH]c2=O)c(C)c1 | 2 | -2 | -8 | 2 | 10 | 4
O=C(Nc1ccc(NC(=O)C2CCCCC2)nc1)c1ccccn1 | -3 | 63* | 5 | -1 | -3 | 0
FC(F)(F)c1ccccc1-n1c(-c2cnccn2)n[nH]c1=S | 0 | 74* | 7 | 1 | 3 | 2
CC(CNC(=O)c1ccc(OC2CCN(Cc3ccccn3)CC2)cc1)Oc1cccnc1 (centres undefined) | 0 | 37 | 6 | 0 | -2 | 0
COC(=O)Nc1sc2c(c1C(N)=O)CCCCCC2 | 1 | 69* | 10 | -1 | -3 | -5
Cc1cc(C)n2nc(C(=O)OCC(=O)N(Cc3ccccc3)C(C)C)nc2n1 | . | . | -12 | 4 | -2 | .
CCC(c1nnc(SCC(=O)Nc2ccc(N3CCOCC3)cc2)n1Cc1ccccc1)N(C)C (centres undefined) | 1 | . | 27* | -4 | -2 | -10
COc1cccc(C(NC(C)=O)c2nc(-c3ccc(C)c(C)c3)cs2)c1 (centres undefined) | . | . | 34* | -63 | -3 | .
Cc1nc(NC(=O)CSc2nnc(-c3ccncc3)n2C)sc1C | -4 | 19 | 2 | 3 | 0 | 1
COc1ccc(NC(=S)N2CCC(c3ccc(C)cc3)C2)cc1 (centres undefined) | 1 | 15 | 14 | 3 | -1 | 1
O=C(NCc1ccccc1F)C(=O)NCC1OCCCN1S(=O)(=O)c1cccs1 (centres undefined) | 1 | 75* | -12 | 1 | 1 | -3
CC(=O)NCCNS(=O)(=O)c1ccc(C)c([N+](=O)[O-])c1 | 2 | -25 | -8 | 1 | -8 | -1
COc1cc(C(=O)OCC(=O)Nc2c(F)c(F)c(F)c(F)c2F)cc(OC)c1OC | 5 | -4 | 21* | 0 | 2 | 4
COCC1CCN(Cc2nc(Cc3ccccc3Cl)no2)CC1 | -2 | 15 | 21* | -2 | 0 | -1
Cn1cncc1C#Cc1ccc2cc(C(C)(C)O)oc(=O)c2c1 | . | . | -6 | 1 | 4 | .
O=[N+]([O-])c1cccnc1N1CCCCC1 | 0 | 32 | -5 | 3 | 0 | -9
O=C(CCNC(=O)C1CCN(S(=O)(=O)c2ccccc2)CC1)NCc1ccncc1 | 1 | -16 | -2 | -2 | -2 | 4
COc1ccc(NC(=O)c2cc([N+](=O)[O-])ccc2N2CCCC2)cc1 | -2 | 41 | 9 | 1 | 1 | 4
O=C(O)CCC(=O)NCC(=O)c1ccc(F)cc1 | 0 | 12 | 4 | -3 | -2 | 14
O=C(CCS(=O)(=O)c1ccc(F)cc1)Nc1nccs1 | . | . | -6 | 1 | -5 | .
CC1CCCCC1NC(=O)CCCCCn1c(=S)[nH]c2ccccc2c1=O (centres undefined) | -1 | 63* | -18 | 3 | 4 | -1
COc1ccc2c(c1OC)CN1CCc3cc4c(cc3[C@@H]1[C@@H]2O)OCO4 | -6 | 33 | 29* | -21 | -17 | 3
CCc1nnc(NC(=O)CSc2nnc(-c3c[nH]c4ccccc34)n2CCOC)s1 | -7 | 60* | -1 | 3 | 1 | -1
COc1ccc(CCNC(=O)c2cc3cc(Cl)ccc3nc2N)cc1OC | . | . | -8 | -3 | . | .
